We go through 25 compounds from PubChem BioAssay (NCATS).

The structures appear in SMILES notation. Inconclusive results are not listed. A call without a number means that no potency is given here. Calls of active or inactive are those of the source. Calls follow the shape of the dose curve; as a rule, active = well fitted inhibition curve with a large enough effect; inconclusive = small, poorly fitted or top-dose-only effect; inactive = flat fitted curve, though single readings scatter. Where a SMILES comes first, the peptide text is derived from it. [ ]: non-standard residue; d: D form. ξ: configuration not given here. ξPhe(βξ-Me) = CC(c1ccccc1)C(N)C(=O)O; GABA = NCCCC(=O)O

The target of the assay is Calcium and integrin-binding protein 1 (Homo sapiens) (UniProt Q99828). Kind of assay: Primary qHTS for Identification of Calcium Integrin Binding Protein 1 (CIB1) Competitor (AID 1508620).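 Also: GST tagged CIB1 binding a fluorescein labelled alphaIIb integrin peptide tracer; top concentration of the series differs between compounds.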 Particulars: CIB1-GST / FITC-alphaIIb peptide fluorescence polarization; series mostly up to 114 µM. An outline of the steps: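 CIB1-GST (1 uM final) and compound incubated 15 min at room temperature before adding FITC-alphaIIb peptide tracer (100 nM final). Competition for binding read by fluorescence polarization (ex 480, em 540) after another 15 min at room temperature.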
Calcium and integrin-binding protein 1 (Homo sapiens), sequence (Q99828 whole entry, looked up): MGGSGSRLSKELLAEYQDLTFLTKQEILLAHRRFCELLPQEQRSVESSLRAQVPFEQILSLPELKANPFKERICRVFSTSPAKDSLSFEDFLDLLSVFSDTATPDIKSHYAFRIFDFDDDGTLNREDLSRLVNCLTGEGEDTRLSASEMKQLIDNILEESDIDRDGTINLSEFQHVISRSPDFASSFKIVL
In the case of `CC(=O)O[C@@H]1[C@@H](CO)O[C@@](CO)(O[C@H]2O[C@H](COC(=O)/C=C/c3ccccc3)[C@@H](O)[C@H](O)[C@H]2O)[C@H]1O`, the Potency result is “inactive”.
Regarding `C=C1CCC2C(C)(C(=O)O)CCCC2(C)C1CC/C(=C\CO)CO` (stereo not given), the Potency entry is “inactive”.
On the same count and under the same terms, the same measure for `C[C@@H]1CCC/C=C/[C@H]2CC(=O)C[C@@H]2[C@@H](O)/C=C/C(=O)O1`: “inactive”.
In the case of `O=C(O)C(O[C@@H]1O[C@H](CO[C@@H]2O[C@H](CO)[C@@H](O)[C@H](O)[C@H]2O)[C@@H](O)[C@H](O)[C@H]1O)c1ccccc1` (stereo not given in full), the Potency entry was “inactive”.
As for `C=CC(C)(CC/C=C(\C)C(=O)OC)OC1OC(COC(=O)CC(C)(O)CC(=O)O)C(OC2OC(CO)C(O)C(O)C2O)C(O)C1O` (stereo not given), the Potency entry is “inactive”.
As for `COc1ccc(/C=C/C(=O)O[C@@H]2[C@@H](O)[C@@H](O)[C@H](O[C@@H]3C=C(CO)[C@H]4[C@H](O[C@@H]5O[C@H](CO)[C@@H](O)[C@H](O)[C@H]5O)OC=C[C@H]43)O[C@H]2C)cc1O`, the Potency result is “inactive”.
On to `CC1=C(C(=O)O)/C(=C/CO[C@@H]2O[C@H](COC(=O)/C=C/c3ccc(O)cc3)[C@@H](O)[C@H](O)[C@H]2O)C(O)C1` (stereo not given in full), for which the Potency entry is “inactive”.
For `C=C[C@]1(C)C[C@H](O)[C@@H]2[C@H](OC(=O)[C@@H]2C)C1/C(C)=C/O[C@@H]1O[C@H](CO)[C@@H](O)[C@H](O)[C@H]1O` (stereo not given in full), the Potency entry was “inactive”.
Consider `COC1/C=C/C(C)(O)C(SCC(N)C(=O)O)CC(=O)OC(C)C(C)CC/C=C/1C` (stereo not given), for which the Potency entry is “inactive”.
As for `CC1NC(=O)CCCNC(=O)C(Cc2c[nH]c3ccccc23)NC(=O)C(C)NC(=O)C(C(C)C)NC(=O)C(C(C)c2ccccc2)NC(=O)C(C(C)C)NC1=O` (stereo not drawn) (cyclo([GABA]AV[ξPhe(βξ-Me)]VAW); configuration not given here), the Potency result was “inactive”.
Consider `Cc1cc2c(F)c(Oc3ncnn4cc(OCC(C)O)c(C)c34)ccc2[nH]1` (stereo not given), for which the Potency entry is “inactive”.
Regarding `CN(C)c1nc(NC2CCC(NCCc3ccc(Br)cc3OC(F)(F)F)CC2)nc2ccccc12` (stereo not given), the Potency entry was “inactive”.
On to `CC1(C)CCCC2(C)C(CO)C(CO)=CCC12` (stereo not given), for which the Potency result was “inactive”.
As to `C[C@H](NC(c1cccc2[nH]c(=O)c(=O)[nH]c12)P(=O)(O)O)c1ccc(Br)cc1` (stereo not given in full), the Potency result is “inactive”.
Regarding `COC(=O)C12C(=O)C(C)=C(O)C1(C)C(C)=CC1C3(CO)CCC(O)C(C)(C)C3CCC12C` (stereo not given), the Potency result is “inactive”.
With `Cc1cccc2c1NC(=O)C2(c1ccc(O)cc1)c1ccc(O)cc1`, the Potency result was “inactive”.
As for `CCN(CC)Cc1ccc(C(=O)N(CCc2ccccc2OC)[C@@H]2CCNC2)cc1`, the Potency result was “inactive”.
On the same count and under the same terms, the same measure for `CC(C)=CCC[C@](C)(O)[C@H]1CC[C@]2(C)[C@@H]1[C@H](O)CC1[C@@]3(C)CC[C@H](O)C(C)(C)[C@@H]3[C@@H](O[C@@H]3O[C@H](CO)[C@@H](O)[C@H](O)[C@H]3O[C@@H]3O[C@H](CO)[C@@H](O)[C@H](O)[C@H]3O)C[C@]12C` (stereo not given in full): “inactive”; for `CC(=O)N[C@H]1[C@H](O[C@H]2CC[C@@]3(C)C(CC[C@]4(C)C3CC=C3[C@@H]5CC(C)(C)CC[C@]5(C(=O)OC5OCC(O)C(O)C5O)CC[C@]34C)C2(C)C)O[C@H](COC2OC(C)C(O)C(OC3OC(C)C(O)C(O)C3O)C2O)[C@@H](O)[C@@H]1O` (stereo not given in full): “inactive”.
Regarding `CC(=O)O[C@@H]1[C@H](O[C@@H]2O[C@@H](CO)[C@H](O)[C@H]2O)[C@@H](O[C@@H]2O[C@@H](C)[C@H](O[C@@H]3OC[C@@H](O)[C@H](O)[C@H]3O)[C@@H](O)[C@H]2O)[C@H](OC(=O)[C@]23CCC(C)(C)C[C@H]2C2=CCC4[C@@]5(C)CC[C@H](O[C@@H]6O[C@H](C(=O)O)[C@@H](O)[C@H](O)[C@H]6O[C@@H]6O[C@H](CO)[C@H](O)[C@H](O)[C@H]6O)[C@@](C)(C=O)C5CC[C@@]4(C)[C@]2(C)CC3)O[C@@H]1C` (stereo not given in full), the activity change, negative = inhibition was -9.52% [at 12.4 µM] (inactive).
Consider `C[C@@H]1C[C@@H](O)[C@@]23CO[C@@H](O)[C@@H]2CCC[C@@H]3[C@@]12C[C@@H](c1ccoc1)OC2=O`, for which the Potency result was “inactive”.
Take `Cc1cc(Nc2ncc3cc(-c4c(Cl)cccc4Cl)c(=O)n(C)c3n2)ccc1F`: the Potency entry is “inactive”.
On the same count and under the same terms, the same measure for `CC(C)C(NC(=O)c1ccc2ccccc2n1)C(=O)NC(CC(=O)O)C(=O)COc1c(F)cccc1F` (stereo not given): “inactive”; for `N#Cc1c(Oc2ccc(F)c(NC(=O)Cc3cccc(C(F)(F)F)c3)c2)ccc2nc(NC(=O)C3CC3)sc12`: “inactive”.
As for `O=C(O)c1ccccc1NC(=O)N1CCC(c2ccccc2C(F)(F)F)CC1`, the Potency result is “inactive”.
